Assay [1] in a line: binders of probe aFSTL3 on microarray, primary screen, stem cell growth factor project, biochemical, small-molecule microarray, fluorescence 635/667 (AID 1064).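 Note: measures binding of the biotinylated anti-FSTL3 antibody to printed compounds.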 The conditions noted are these: higher = more signal.
Assay [2] is described as follows: binders from COS7 lysate, DM2A8 probe, primary screen, torsin A project, cell lysate, small-molecule microarray, fluorescence 635/667 (AID 1065). The conditions noted are these: higher = more signal, COS7 lysate expressing mutant human TOR1A.
A short description of assay [3]: binders of probe aFGF2 on microarray, primary screen, stem cell growth factor project, biochemical, small-molecule microarray, fluorescence 635/667 (AID 1067).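 Note: measures binding of biotinylated aFGF2 protein to printed compounds on slides; z-score merges feature fluorescence and signal-to-noise across triplicate slides.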 The conditions noted are these: higher = more signal.
Assay [4] is described as follows: binders of probe aFGF10 on microarray, primary screen, stem cell growth factor project, biochemical, small-molecule microarray, fluorescence 635/667 (AID 1071).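 Note: score merges 667 nm spot intensity and signal to noise from triplicate slides.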 As to conditions: higher = more signal.
For assay [5], the target named is Neurogenic locus notch homolog protein 2 (Homo sapiens) (UniProt Q04721). Briefly: Notch2 binders on small-molecule microarrays, primary screen, biochemical, small-molecule microarray, 635 nm fluorescence, stem cell growth factors (AID 1073). As to conditions: Notch2 binding, higher = more signal.
Neurogenic locus notch homolog protein 2 (Homo sapiens), sequence (Q04721 whole entry, looked up, canonical isoform): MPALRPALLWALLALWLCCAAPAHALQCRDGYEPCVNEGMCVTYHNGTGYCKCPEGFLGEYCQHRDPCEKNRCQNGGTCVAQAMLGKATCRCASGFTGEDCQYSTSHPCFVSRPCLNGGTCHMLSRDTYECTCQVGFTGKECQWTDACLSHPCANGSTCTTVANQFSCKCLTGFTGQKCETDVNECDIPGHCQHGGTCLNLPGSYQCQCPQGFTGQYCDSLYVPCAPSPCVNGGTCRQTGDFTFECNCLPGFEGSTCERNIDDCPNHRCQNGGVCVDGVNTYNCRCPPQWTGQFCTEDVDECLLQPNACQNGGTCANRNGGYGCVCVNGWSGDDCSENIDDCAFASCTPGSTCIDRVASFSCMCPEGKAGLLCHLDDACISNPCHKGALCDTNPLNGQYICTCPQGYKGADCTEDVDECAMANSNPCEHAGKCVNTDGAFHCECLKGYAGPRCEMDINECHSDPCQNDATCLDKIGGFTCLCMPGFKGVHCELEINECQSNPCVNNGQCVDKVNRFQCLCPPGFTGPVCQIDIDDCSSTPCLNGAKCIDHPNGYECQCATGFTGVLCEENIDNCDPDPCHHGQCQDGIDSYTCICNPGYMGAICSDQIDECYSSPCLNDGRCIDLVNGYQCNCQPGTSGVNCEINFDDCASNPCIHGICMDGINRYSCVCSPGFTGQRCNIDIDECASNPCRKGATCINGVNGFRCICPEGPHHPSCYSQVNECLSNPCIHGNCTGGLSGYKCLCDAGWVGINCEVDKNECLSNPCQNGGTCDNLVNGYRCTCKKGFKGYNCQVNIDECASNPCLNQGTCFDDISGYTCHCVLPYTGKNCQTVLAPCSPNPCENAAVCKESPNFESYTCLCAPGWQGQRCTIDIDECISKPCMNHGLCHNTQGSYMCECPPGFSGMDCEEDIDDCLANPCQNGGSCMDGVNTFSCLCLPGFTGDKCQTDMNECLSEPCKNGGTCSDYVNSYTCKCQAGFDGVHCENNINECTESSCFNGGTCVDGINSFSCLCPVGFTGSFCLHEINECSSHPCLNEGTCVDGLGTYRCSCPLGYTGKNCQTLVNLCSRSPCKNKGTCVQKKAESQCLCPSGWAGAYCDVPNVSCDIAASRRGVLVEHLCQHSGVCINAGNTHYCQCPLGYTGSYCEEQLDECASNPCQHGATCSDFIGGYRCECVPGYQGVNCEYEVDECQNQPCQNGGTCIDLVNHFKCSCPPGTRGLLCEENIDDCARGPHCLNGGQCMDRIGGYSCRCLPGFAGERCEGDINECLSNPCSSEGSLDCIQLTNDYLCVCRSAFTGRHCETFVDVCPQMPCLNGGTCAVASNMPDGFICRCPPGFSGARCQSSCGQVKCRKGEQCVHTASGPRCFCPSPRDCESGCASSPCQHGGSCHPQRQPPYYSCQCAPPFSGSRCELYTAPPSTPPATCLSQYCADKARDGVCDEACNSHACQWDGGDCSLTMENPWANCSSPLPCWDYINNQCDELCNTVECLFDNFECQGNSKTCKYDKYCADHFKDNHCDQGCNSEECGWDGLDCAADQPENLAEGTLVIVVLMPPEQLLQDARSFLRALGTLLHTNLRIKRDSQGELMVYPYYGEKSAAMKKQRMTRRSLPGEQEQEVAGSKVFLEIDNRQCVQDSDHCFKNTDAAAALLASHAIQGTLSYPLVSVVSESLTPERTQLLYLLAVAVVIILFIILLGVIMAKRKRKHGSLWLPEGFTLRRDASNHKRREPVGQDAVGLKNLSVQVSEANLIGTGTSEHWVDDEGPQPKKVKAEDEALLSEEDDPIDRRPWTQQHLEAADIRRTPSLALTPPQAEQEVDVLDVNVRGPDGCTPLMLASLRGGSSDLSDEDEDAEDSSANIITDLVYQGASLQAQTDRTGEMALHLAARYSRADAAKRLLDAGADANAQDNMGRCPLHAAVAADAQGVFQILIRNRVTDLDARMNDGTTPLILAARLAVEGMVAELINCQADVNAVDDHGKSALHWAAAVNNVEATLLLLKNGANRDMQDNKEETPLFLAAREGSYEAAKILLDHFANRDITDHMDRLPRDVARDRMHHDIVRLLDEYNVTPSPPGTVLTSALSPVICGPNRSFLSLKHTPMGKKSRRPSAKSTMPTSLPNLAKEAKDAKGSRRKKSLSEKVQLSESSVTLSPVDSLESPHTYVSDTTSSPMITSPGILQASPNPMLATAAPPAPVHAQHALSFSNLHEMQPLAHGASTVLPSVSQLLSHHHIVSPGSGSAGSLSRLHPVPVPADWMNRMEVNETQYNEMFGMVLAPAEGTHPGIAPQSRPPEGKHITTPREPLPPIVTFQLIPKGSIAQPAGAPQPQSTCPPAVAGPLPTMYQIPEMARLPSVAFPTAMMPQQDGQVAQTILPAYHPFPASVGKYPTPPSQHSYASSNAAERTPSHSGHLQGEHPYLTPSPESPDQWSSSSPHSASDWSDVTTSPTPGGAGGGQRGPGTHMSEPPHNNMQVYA
The target in assay [6] is Pro-neuregulin-1, membrane-bound isoform (Homo sapiens) (UniProt Q02297). Briefly: NRG1 binders on small-molecule microarrays, primary screen, psychiatric disease protein project, biochemical, small-molecule microarray, fluorescence 635/667 (AID 1075).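 Note: score combines 667 nm spot fluorescence with signal to noise.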 As to conditions: NRG1 binding, 635 nm fluorescence, higher = more signal.
Pro-neuregulin-1, membrane-bound isoform (Homo sapiens), sequence (Q02297 whole entry, looked up, the tested form may be a part, canonical isoform): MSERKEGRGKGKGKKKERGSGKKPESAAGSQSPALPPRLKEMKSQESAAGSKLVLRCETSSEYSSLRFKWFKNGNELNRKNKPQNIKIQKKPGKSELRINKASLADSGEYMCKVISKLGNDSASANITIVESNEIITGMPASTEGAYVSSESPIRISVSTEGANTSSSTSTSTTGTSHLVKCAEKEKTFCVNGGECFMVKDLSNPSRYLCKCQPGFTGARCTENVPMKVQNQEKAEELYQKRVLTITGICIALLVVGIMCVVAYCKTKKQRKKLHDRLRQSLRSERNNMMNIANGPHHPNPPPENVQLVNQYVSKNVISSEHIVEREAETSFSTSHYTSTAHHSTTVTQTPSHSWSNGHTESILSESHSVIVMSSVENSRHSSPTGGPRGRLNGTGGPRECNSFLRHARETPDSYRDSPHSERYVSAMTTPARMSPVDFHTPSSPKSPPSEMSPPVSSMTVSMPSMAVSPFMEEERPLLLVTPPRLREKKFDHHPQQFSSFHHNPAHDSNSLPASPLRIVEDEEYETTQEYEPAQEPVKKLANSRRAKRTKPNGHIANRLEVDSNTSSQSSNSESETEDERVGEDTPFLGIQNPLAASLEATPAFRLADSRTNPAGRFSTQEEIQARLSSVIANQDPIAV
The test system of assay [7] is Neuregulin-1 EGF-like domain. Briefly: binders of neuregulin-1 EGF-like domain, primary screen, biochemical, small-molecule microarray, 635 nm fluorescence (AID 1081).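 Note: binding of the protein to compounds printed on small-molecule microarray slides.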 The conditions noted are these: small-molecule microarray binding, higher = more signal.
A short description of assay [8]: FRG1 promoter luciferase signal modulators, primary screen, FRG1 inhibition for FSHD, cell-based, C2C12 myotubes, firefly/Renilla luciferase, luminescence (AID 1084). The conditions noted are these: higher = more signal, called active from +8 up or from −8 down.
The nature of assay [9]: binders of probe aFST on microarray, primary screen, stem cell growth factor project, biochemical, small-molecule microarray, fluorescence 635/667 (AID 1086).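 Note: score merges 667 nm fluorescence with signal-to-noise of each printed compound spot.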 The conditions noted are these: higher = more signal.
A short description of assay [10]: binders of probe aHhip on microarray, primary screen, stem cell growth factor project, biochemical, small-molecule microarray, fluorescence 635/667 (AID 1087).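 Note: score merges spot fluorescence at 667nm with spot signal to noise ratio.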 The conditions noted are these: higher = more signal.

SMILES strings stand for the structures. Calls of active or inactive are those of the source.

Regarding `[N-]=[N+]=NCc1ccccc1C[C@@]1(C(=O)NCC(O)CO)N=C(c2ccc(OCCCO)cc2)O[C@@H]1c1ccccc1` (stereo not given in full), the composite z-score in assay [1] is 1.03; in [2] it was 0.0102; in [3] it was -0.0459; in assay [4], 0.206; in [5] it was 0.111; in [6], 0.768. In addition, the composite z-score in assay [7] is 0.952; in assay [9] it was -0.12; in assay [10], -0.132. Besides, the z-score in assay [8] was -1.26 (inactive).

With `CC(=O)NCCCC[C@@H]1NC(=O)[C@H]2C[C@@H](C(=O)NCCCCCNC(=O)CS)[C@@H](c3ccc(O)cc3)N2C1=O`, the composite z-score was 0.894 in assay [1]; 0.122 in assay [2]; -0.0358 in [3]; -0.0035 in [4]; -0.886 in assay [5]; 0.0616 in [6]. In addition, the composite z-score was 1.34 in [7], -0.226 in assay [9] and -0.175 in assay [10]. Besides, the z-score in assay [8] was 0.515 (inactive).

Turning to `CN1C(=O)C2C=CC(C(O)c3c(F)cccc3Cl)N(NC(=O)OC(C)(C)C)C2C1=O` (stereo not given), the composite z-score came out at 0.171 in [1]; 0.233 in assay [2]; 0.0111 in assay [3]; 1.11 in assay [4]; 1.23 in assay [5]; 1.49 in assay [6]. Also, the composite z-score in assay [7] was determined as 1.3; in assay [9] it was 0.888; in assay [10] it was 0.0623. Besides, the z-score in assay [8] is 0.636 (inactive).

Take `COc1ccc(C(O)C2C=CC3C(=O)N(C)C(=O)C3N2NC(=O)OC(C)(C)C)c2ccccc12` (stereo not given): the composite z-score is 0.152 in [1]; -0.129 in [2]; -0.0107 in [3]; 0.669 in assay [4]; 1.62 in assay [5]; 1.81 in assay [6]. Also, the figures for the composite z-score in assay [7], in assay [9] and in assay [10] were 0.937, 1.37 and 0.0881, respectively. Also, the z-score in [8] was -1.35 (inactive).

In the case of `O=C1O[C@H](c2ccccc2)[C@H](c2ccccc2)N2[C@H]1[C@@H](C(=O)NC[C@H](O)c1ccccc1)[C@]1(C(=O)Nc3ccccc31)[C@H]2c1ccc(O)cc1`, the composite z-score in assay [1] is -0.0095; in [2] it was 0.298; in assay [3], -0.0342; in assay [4], -0.111; in assay [5], 0.633; in assay [6] it was -0.199. In addition, the composite z-score in [7] turned out to be 1.19; in assay [9], 0.153; in [10], 0.0542. Moreover, the z-score in assay [8] was 0.484 (inactive).

For `COc1ccc(-c2cc3c(c(Cc4ccccc4)n2)[Si](C(C)C)(C(C)C)OC3)cn1`, the composite z-score was -0.305 in [1]; 0.28 in [2]; -0.0668 in assay [3]; 0.0198 in [4]; 0.0333 in assay [5]; -0.53 in [6]. Further, the figures for the composite z-score in assay [7], in [9] and in assay [10] were -0.723, 0.29 and -0.236, respectively. Besides, the z-score in [8] was -1.27 (inactive).

`COC(=O)C(CC#Cc1ccc2c(c1)[C@]1(C(=O)N2)[C@H](c2ccccc2OCCO)N2[C@H](c3ccccc3)[C@H](c3ccccc3)OC(=O)[C@H]2[C@@H]1C(=O)O)C(=O)OC`: the composite z-score in [1] was determined as 0.187; in assay [2] it was 0.856; in [3], 0.0876; in assay [4], 0.866; in assay [5], 0.275; in assay [6], 1.65. In addition, the composite z-score in assay [7] was determined as 1.32; in assay [9], 0.411; in [10] it was 0.426. The z-score in assay [8] is -0.173 (inactive).

As to `C=CCN1Cc2ccccc2[C@@H]2OC(c3ccc(OCCCO)cc3)=N[C@]2(CCS(=O)(=O)c2ccccc2)C1=O`, the composite z-score in [1] is 0.189; in assay [2], 0.263; in [3], -0.04; in [4], 0.345; in assay [5], 1.55; in assay [6] it was 0.721. Moreover, the composite z-score in assay [7] was 1.24; in assay [9] it was 0.804; in assay [10] it was -0.191. In addition, the z-score in assay [8] is -3.43 (inactive).

Take `CN(C)C(=O)[C@]1(Cc2ccccc2)N=C(c2ccc(OCCCO)cc2)O[C@@H]1c1ccccc1N=[N+]=[N-]`: the composite z-score in assay [1] was determined as 0.303; in assay [2], 0.746; in assay [3] it was 0.0797; in [4], 0.618; in [5] it was 1.33; in [6], 1.56. Besides, the composite z-score in assay [7] came to 1.13; in assay [9], 0.532; in assay [10], 0.0749. In addition, in [8], the z-score was 0.336 (inactive).

As to `[N-]=[N+]=Nc1ccccc1C[C@]1(C(=O)NCC(O)CO)N=C(c2ccc(OCCCO)cc2)O[C@H]1c1ccccc1` (stereo not given in full), the composite z-score is 0.451 in [1]; 0.533 in assay [2]; -0.0328 in [3]; 0.0717 in assay [4]; 0.641 in [5]; 1.93 in assay [6]. Also, the results for the composite z-score in [7], in [9] and in assay [10] were 0.867, 1.56 and -0.0391, respectively. Also, the z-score in [8] is -0.666 (inactive).

As to `CC(C)NC(=O)[C@@H]1c2ccccc2C(=O)N(C(C)C)[C@H]1c1ccc(CO)cc1`, the composite z-score in [1] is 0.473; in [2], 0.0121; in assay [3], -0.0064; in assay [4], -0.057; in [5] it was -0.78; in assay [6], 0.853. Also, the composite z-score in [7] is 1.47; in [9] it was -0.868; in [10], -0.236. In addition, the z-score in assay [8] is 0.229 (inactive).

In the case of `Cc1ccc(S[C@]2(C(=O)O)CC(=O)N(C(C)C)[C@@H]2c2ccc(CO)cc2)cc1`, the composite z-score was 0.125 in assay [1]; 0.552 in assay [2]; -0.172 in assay [3]; -0.0563 in [4]; -0.445 in assay [5]; -0.226 in assay [6]. For the same compound, the composite z-score was 0.751 in assay [7], -0.735 in [9] and -0.189 in assay [10]. Besides, the z-score in assay [8] was -0.175 (inactive).

For the compound `COC(=O)C[C@H]1O[C@@H](CCc2ccccc2)[C@@H](C)[C@@H]1[Si](C)(C)c1ccc(OC)cc1`, the composite z-score in assay [1] is -0.136; in [2] it was -0.724; in assay [3], -0.17; in assay [4], -0.318; in assay [5] it was -0.514; in [6], -0.553. Further, the values for the composite z-score in assay [7], in assay [9] and in [10] were -0.743, -0.165 and -0.137, respectively. Besides, the z-score in assay [8] was -0.149 (inactive).

`CCCCC(=C=CC[C@@H](O)c1cccc(OCCO)c1)C[C@@H](O)c1ccccn1`: the composite z-score in [1] was -0.528; in [2] it was 0.775; in [3] it was -0.0771; in assay [4], 0.702; in assay [5], 0.0548; in [6] it was 0.23. The composite z-score in [7] is 1.12; in assay [9] it was 0.381; in assay [10], -0.0618. Besides, in assay [8], the z-score was 1.36 (inactive).

(Values after PubChem BioAssay.)
